Measurements from PubChem BioAssay (Tox21).
Inconclusive results are not listed. Activity calls are given as the source filed them. Unless noted, calls follow the shape of the full dose curve.

Legend:
[1] = qHTS assay to identify small molecule antagonists of the sonic hedgehog signaling (Shh) pathway (AID 1259369); also: nearly all actives have a fitted effect of over 45% in size
In short: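 Luminescence readout: firefly Luc under Gli1 response element in 3T3Gli1-Luc cells (NIH/3T3 clone). Antagonist mode, stimulation by conditioned medium; compound exposure 24hr at 37 C, 5% CO2.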

[2] = qHTS assay to identify small molecule agonists of the androgen receptor (AR) signaling pathway in the presence of an antagonist - cell viability counter screen (AID 1259379; active = well fitted curve in the direction sought with a large enough effect in the repeat runs; an effect the other way counts as inactive or inconclusive;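 also: MDA-kb2 human breast cancer cells carrying an MMTV luciferase reporter; series mostly up to about 92 µM; nearly all actives have a fitted effect of over 25% in size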)
In short: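 Viability counter screen: CellTiter-Fluor fluorescence, measured in the same wells as the luciferase read-out. MDA-kb2 cells, 3,000/well, with nilutamide at 3.0uM final and compounds at 15 concentrations, 16 hr at 37C, 0% CO2.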

[3] = qHTS assay to identify small molecule agonists of the estrogen receptor beta (ER-beta) signaling pathway - cell viability counter screen (AID 1259380; active = well fitted curve in the direction sought with a large enough effect in the repeat runs; an effect the other way counts as inactive or inconclusive; also: nearly all actives have a fitted effect of over 30% in size)
In short: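 Luminescence read-out (CellTiter-Glo, 30 min, room temp) taken in the same wells as the beta-lactamase reporter assay; ER-beta-UAS-bla HEK293T cells exposed to DMSO-dissolved compounds for 16 hr at 37C in 2% charcoal-stripped FBS medium.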

[4] = qHTS assay to identify small molecule antagonists of the estrogen receptor beta (ER-beta) signaling pathway - cell viability counter screen (AID 1259382; active = well fitted curve in the direction sought with a large enough effect in the repeat runs; an effect the other way counts as inactive or inconclusive;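 also: HEK293T cells carrying ER-beta-UAS-bla reporter stimulated with estradiol; series mostly up to about 92 µM; nearly all actives have a fitted effect of over 55% in size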)
In short: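 Luminescent ATP read-out (CellTiter-Glo, 30 min, RT) taken in the same wells as the bla reporter assay. HEK293T ER-beta-UAS-bla cells in 2% charcoal-stripped FBS were exposed to compounds with 1nM E2 for 16 hr at 37C.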

[5] = target: Estrogen receptor (Homo sapiens) (UniProt P03372); test: qHTS assay to identify small molecule agonists of the estrogen receptor alpha (ER-alpha) signaling pathway in the presence of an antagonist (AID 1259383); also: top concentration of the series differs between compounds; nearly all actives have a fitted effect of over 15% in size
Estrogen receptor (Homo sapiens), sequence (P03372 whole entry, looked up): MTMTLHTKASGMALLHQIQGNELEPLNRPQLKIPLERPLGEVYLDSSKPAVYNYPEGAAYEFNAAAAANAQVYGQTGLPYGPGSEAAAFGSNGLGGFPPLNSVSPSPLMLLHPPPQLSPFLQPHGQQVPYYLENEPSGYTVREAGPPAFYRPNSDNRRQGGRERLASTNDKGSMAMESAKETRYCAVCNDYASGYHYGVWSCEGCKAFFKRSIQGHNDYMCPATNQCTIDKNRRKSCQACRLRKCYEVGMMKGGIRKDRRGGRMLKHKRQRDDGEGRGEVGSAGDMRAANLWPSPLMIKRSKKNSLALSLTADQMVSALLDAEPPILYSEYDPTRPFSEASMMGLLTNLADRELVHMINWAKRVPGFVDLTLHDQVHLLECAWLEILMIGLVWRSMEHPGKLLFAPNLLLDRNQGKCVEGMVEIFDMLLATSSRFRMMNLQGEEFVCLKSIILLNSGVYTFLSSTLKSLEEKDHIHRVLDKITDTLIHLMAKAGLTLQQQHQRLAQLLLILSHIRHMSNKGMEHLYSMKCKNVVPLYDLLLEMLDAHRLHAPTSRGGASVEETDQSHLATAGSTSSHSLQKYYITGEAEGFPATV
In short: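 Luciferase luminescence (ONE-Glo, 30min at room temperature) measured in VM7Luc4E2 cells after 22hr compound exposure at 15 concentrations, with 10.0nM ICI-182,780 final present; cells express endogenous ER-alpha and carry four EREs upstream of luciferase.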

[6] = qHTS assay to identify small molecule agonists or antagonists of the thyroid stimulating hormone receptor (TSHR) signaling pathway - wild type cell line counter screen (AID 1259384)
In short: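 Wild-type Hek293 cells, 800/well, 18 h at 37C, then compound with Ro20-1724 for 30 min RT. cAMP by HTRF (cAMP-d2/anti-cAMP cryptate), 1 h RT, fluorescence read. 15 concentrations, triplicates.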

[7] = target: Thyrotropin receptor (Homo sapiens) (UniProt P16473); test: qHTS assay to identify small molecule antagonists of the thyroid stimulating hormone receptor (TSHR) signaling pathway (AID 1259385); also: nearly all actives have a fitted effect of over 20% in size
Thyrotropin receptor (Homo sapiens), sequence (P16473 whole entry, looked up): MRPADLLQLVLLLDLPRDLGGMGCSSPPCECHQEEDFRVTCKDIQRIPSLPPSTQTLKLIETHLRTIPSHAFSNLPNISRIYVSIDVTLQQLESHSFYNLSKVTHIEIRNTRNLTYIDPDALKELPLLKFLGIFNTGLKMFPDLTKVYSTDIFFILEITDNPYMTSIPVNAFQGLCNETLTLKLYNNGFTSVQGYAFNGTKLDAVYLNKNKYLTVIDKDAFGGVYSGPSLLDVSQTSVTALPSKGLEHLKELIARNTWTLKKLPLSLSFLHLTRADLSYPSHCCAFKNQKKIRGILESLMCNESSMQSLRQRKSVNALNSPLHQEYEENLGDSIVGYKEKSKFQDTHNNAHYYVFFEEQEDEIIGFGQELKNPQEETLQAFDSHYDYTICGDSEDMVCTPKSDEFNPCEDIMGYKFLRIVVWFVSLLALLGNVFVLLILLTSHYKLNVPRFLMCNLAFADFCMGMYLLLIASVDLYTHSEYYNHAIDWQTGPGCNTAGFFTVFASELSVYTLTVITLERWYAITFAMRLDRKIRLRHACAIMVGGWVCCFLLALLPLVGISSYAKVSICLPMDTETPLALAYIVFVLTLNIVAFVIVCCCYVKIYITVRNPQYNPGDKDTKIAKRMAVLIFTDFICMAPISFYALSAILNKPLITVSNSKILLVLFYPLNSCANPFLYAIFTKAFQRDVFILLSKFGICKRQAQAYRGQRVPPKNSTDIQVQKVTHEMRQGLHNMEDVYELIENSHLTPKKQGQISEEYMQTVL
In short: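 TSHR-HEK293 cells (800/well) plated 18 h, then compounds with Ro20-1724 and TSH at 1.5 ng/mL final, 30 min at room temperature. cAMP quantified by HTRF (cAMP-d2/anti-cAMP-cryptate, 1 h); 15 concentrations in triplicate.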

Measured: Potency

CC(=O)CC(c1ccc([N+](=O)[O-])cc1)c1c(O)c2ccccc2oc1=O (stereo not given)
inactive: [1] | [2] | [3] | [4] | [5] | [6]

CC1=CC(=O)CC(C)(C)C1(O)/C=C/C(C)=C\C(=O)O (stereo not given)
inactive: [1] | [2] | [3] | [4] | [6] | [7]

O=C(O)c1cccnc1C(=O)O
inactive: [1] | [2] | [3] | [4] | [5] | [6] | [7]

CCCCCCCC/C=C\CCCCCCCC(=O)OC
inactive: [1] | [2] | [3] | [4] | [6] | [7]

CCCCC(CC)CNCC(CC)CCCC (stereo not given)
inactive: [1] | [2] | [3] | [4] | [6] | [7]

COc1ccc(CCC(=O)c2c(O)cc(O[C@@H]3O[C@H](CO)[C@@H](O)[C@H](O)[C@H]3O[C@@H]3O[C@@H](C)[C@H](O)[C@@H](O)[C@H]3O)cc2O)cc1O
inactive: [1] | [2] | [3] | [4] | [5] | [6] | [7]

COc1cc2[nH]c(=O)[nH]c(=O)c2cc1OC
inactive: [1] | [2] | [3] | [4] | [5] | [6] | [7]
